Compound activity deposited in PubChem by National Center for Advancing Translational Sciences (NCATS).
PLK1 PBD inh: blocks phosphopeptide binding to human PLK1 polo-box domain | P53350 | Plk1 PBD binding of FITC phosphopeptide, fluorescence polarization | Potency, µM, inactives show max response, negative = inhibition, hits mostly inhibitors | 360,000 compounds, 2.8% hits | AID 720504; also: series mostly up to about 57 µM; % is scaled to controls: 0 for no effect and ±100 for the full control effect; nearly all actives have a fitted effect of over 65% in size
G9a block: G9a (human) methyltransferase inhibition; Q96KQ7; G9a H3K9 monomethylation, AlphaScreen, 2 h; Potency, µM (series often up to 102 µM), for the others: top-dose activity, negative = inhibition, hits mostly inhibitors; 350,000 compounds, 8.8% hits; AID 504332; also: % is scaled to controls: 0 for no effect and ±100 for the full control effect; nearly all actives have a fitted effect of over 75% in size
Target sequence (Q96KQ7 913-1193 limits assumed): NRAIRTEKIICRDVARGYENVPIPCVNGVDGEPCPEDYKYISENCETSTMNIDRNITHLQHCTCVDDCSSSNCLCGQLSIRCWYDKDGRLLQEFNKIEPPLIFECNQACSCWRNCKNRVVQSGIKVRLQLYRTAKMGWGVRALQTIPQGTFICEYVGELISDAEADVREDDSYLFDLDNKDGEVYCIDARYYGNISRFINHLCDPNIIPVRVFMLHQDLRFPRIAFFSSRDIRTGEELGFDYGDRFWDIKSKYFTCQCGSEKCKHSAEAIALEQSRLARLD
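Using a bead-based AlphaScreen, monomethylated H3K9 product from 2 h room-temperature reactions (G9a 20 nM, peptide 500 nM, SAM 20 uM) was detected with 0.5 ug/mL rabbit anti-H3K9me1 antibody.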
12-LOX inh: blocks human arachidonate 12S-lipoxygenase. P18054. 580,000 compounds, 1.1% hits. Potency, µM (series often up to 108 µM), without a hit: at the highest dose activity change, negative = inhibition, actives largely listed as inhibitors. purified 12hLO, xylenol orange hydroperoxide absorbance; also: % is scaled to controls: 0 for no effect and ±100 for the full control effect
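Hydroperoxide product was detected by ferrous iron/xylenol orange as the 573 to 405 nm absorbance ratio. Arachidonic acid at 40 uM (final) was turned over for 30 min at room temperature by 150 nM human 12hLO, pH 7.0 Hepes buffer, after 15 min compound preincubation.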
HP1b binding inh: blocks HP1-beta chromodomain binding to methylated histone tails | P83916 | AlphaScreen HP1-beta / biotin-H3K9me3 peptide binding | Potency, µM (highest dose often 114 µM), inactives show top-dose activity change, negative = inhibition, hits mostly inhibitors | 390,000 compounds, 0.56% hits | AID 540317; also: nearly all actives have a fitted effect of over 70% in size
Target sequence (P83916 whole entry, looked up): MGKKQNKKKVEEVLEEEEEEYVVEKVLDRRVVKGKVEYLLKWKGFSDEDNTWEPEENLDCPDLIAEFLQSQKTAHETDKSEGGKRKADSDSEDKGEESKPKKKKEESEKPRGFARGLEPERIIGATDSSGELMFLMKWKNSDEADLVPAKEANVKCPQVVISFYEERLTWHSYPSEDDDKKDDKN
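HP1-beta protein (50 nM final) preincubated 30 min at room temperature with biotinylated H3(1-18)K9me3 peptide (50 nM) in PBS pH 7.4, 0.01% Tween-20, then compound added for 30 min. AlphaScreen streptavidin donor/nickel chelate acceptor beads (10 ug/mL final), 30 min dark, luminescence read.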
BAZ2B block: inhibitors of human BAZ2B bromodomain | AID 504333 | AlphaScreen BAZ2B-H3K14Ac peptide displacement | 360,000 compounds, 4.4% hits | Potency, µM (doses to about 114 µM), inactives show at the top dose activity change, negative = inhibition, usual class: inhibitors | Q9UIF8; also: % is scaled to controls: 0 for no effect and ±100 for the full control effect; nearly all actives have a fitted effect of over 60% in size
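Multi-concentration screen (max 110 uM) measuring displacement of acetylated histone H3 peptide from BAZ2B by AlphaScreen, using 50 nM protein, 50 nM peptide and 10 ug/mL streptavidin donor plus Ni-chelate acceptor beads.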
JMJD2A Tudor inh: JMJD2A Tudor domain (human) inhibition | AlphaScreen JMJD2A-Tudor / H3K4me3 peptide binding | Potency, µM (highest dose often 114 µM), for inactives: at the top dose activity change, negative = inhibition, most hits filed as inhibitors | 390,000 compounds, 4.4% hits | AID 504339; also: % is scaled to controls: 0 for no effect and ±100 for the full control effect; nearly all actives have a fitted effect of over 50% in size
Active calls of the source: *; [ ] = another dose, or the depositor's remark. Sampled rows, rich in hits. Any-hit rate of the full collection: about 9%. Calls follow the shape of the dose curve; as a rule, active = well fitted curve in the direction sought with a large enough effect; inconclusive = small, poorly fitted or top-dose-only effect, or another doubt; inactive = no such curve, though single readings can be large; an effect the other way counts as inactive or inconclusive. Potency is read from the fitted curve at half-maximal effect.

For CSc1nc(=S)n(-c2ccccc2)c(C)c1C(C)=O the results were PLK1 PBD inh inconclusive, G9a block -1%, 12-LOX inh -14%, HP1b binding inh 63%, BAZ2B block -14% and JMJD2A Tudor inh 5%.
COc1cc(CN2CCN(C(O)(c3ccccc3)c3ccccc3)CC2)cc(OC)c1OC was read as PLK1 PBD inh -6%, 12-LOX inh 0%, HP1b binding inh -13%, BAZ2B block inconclusive and JMJD2A Tudor inh 25µM*.
Cc1cc(C)cc(N2CC(C(=O)OCC(=O)c3ccccc3)CC2=O)c1 (centres undefined) was read as 12-LOX inh 5%.
Screening Cc1cc(C(=O)N/N=C/c2ccco2)c2ccccc2n1 returned PLK1 PBD inh -5%, G9a block 20%[59 µM], 12-LOX inh 5%, HP1b binding inh 27%, BAZ2B block 6% and JMJD2A Tudor inh -7%.
`Cc1nn(C(=O)CCCn2cc([N+](=O)[O-])cn2)c(C)c1Cl` gave PLK1 PBD inh 21µM*, G9a block -32%, 12-LOX inh 0%, HP1b binding inh 2%, BAZ2B block 6% and JMJD2A Tudor inh 20µM*.
`CCOC(=O)C1CCCN(C(=O)c2ccc3[nH]c4c(c3c2)CC(C)CC4)C1` (centres undefined) gave PLK1 PBD inh -6%, G9a block inconclusive, 12-LOX inh 32%, HP1b binding inh inconclusive, BAZ2B block 50µM* and JMJD2A Tudor inh inconclusive.
For O=S(=O)(c1ccc(NC(=S)N2CCN(c3ccc(O)cc3)CC2)cc1)N1CCOCC1 the results were PLK1 PBD inh -14%, G9a block 20µM*, 12-LOX inh -16%, HP1b binding inh -30% and JMJD2A Tudor inh inconclusive.
Cc1cc(CN2CCN(Cc3nc(C)no3)CC2)on1 was read as 12-LOX inh 27%.
Screening CC1(c2nnc(-c3cccc(Cl)c3)o2)CC(c2cccc([N+](=O)[O-])c2)=NO1 (centres undefined) returned PLK1 PBD inh -16%, G9a block 45µM*, 12-LOX inh inconclusive, HP1b binding inh 3%, BAZ2B block -35% and JMJD2A Tudor inh inconclusive.
For CCOc1cccc2cc(C(=O)Nc3c(CC)cccc3CC)c(=O)oc12 the results were 12-LOX inh 17%.
For Cc1ccc(-c2nnn(CC(=O)N(CCO)C(C(=O)NC3CCCCC3)c3ccncc3)n2)o1 (centres undefined) the results were PLK1 PBD inh 34µM*, G9a block 45µM*, 12-LOX inh 1%, HP1b binding inh inconclusive, BAZ2B block -11% and JMJD2A Tudor inh -12%[11.4 µM].
Screening O=c1[nH]c(=O)c2[nH]c(=S)[nH]c2[nH]1 returned PLK1 PBD inh 8.4µM*, 12-LOX inh 0.71µM*, HP1b binding inh 10µM* and JMJD2A Tudor inh 2.5µM*.
Screening Cc1ccc(Nc2nc(-c3sc(N)nc3C)cs2)cc1 returned PLK1 PBD inh inconclusive, 12-LOX inh inconclusive, HP1b binding inh inconclusive, BAZ2B block 40µM* and JMJD2A Tudor inh 50µM*.
